Inconclusive results are not listed. Entries that show only a call come without a potency. Values without a mark were called inactive. Activity calls are given as the source filed them. Unless noted, calls come from the whole dose curve.
Note: nearly all actives have a fitted effect of over 30% in size.

Test system in one test: not listed separately
Put plainly: qHTS assay to identify small molecule agonists of the estrogen receptor alpha (ER-alpha) signaling pathway in the presence of an antagonist - cell viability counter screen (AID 1259386; active = well fitted cell-killing curve with a large enough effect in the repeat runs;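 note: cells exposed to compounds for 22 h at 37 °C before the viability read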). As to conditions: VM7Luc4E2 viability, CellTiter-Fluor fluorescence, 22 h; series mostly up to 92.4 µM. The procedure, abridged:
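Steps: 5-day stripped-FBS culture; seed and incubate 24hr; add ICI-182,780 (10.0nM final); pin 15-point compound titration; incubate 22hr at 37C; add CellTiter-Fluor at 21hr; read fluorescence.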
(In general: Quantitative high-throughput screening tests each substance at several concentrations.)
In the case of `CCOCCn1c(C2CCN(CCc3ccc(C(C)(C)C(=O)O)cc3)CC2)nc2ccccc21`, the Potency entry was “inactive”.

Regarding `CCCCOC(=O)CCS`, the Potency entry was “inactive”.

For the compound `CCCOC(=O)c1ccc(N)cc1`, the Potency entry is “inactive”. On the same count and under the same terms, the entry for `CC1(C)C(=O)N(Br)C(=O)N1Cl` is “inactive”.

In another test the target is Progesterone receptor (Homo sapiens) (UniProt P06401). Put plainly: qHTS assay to identify small molecule agonists of the progesterone receptor (PR) signaling pathway (AID 1346784). Note: potency is the fitted concentration of half-maximal effect. The settings on record: PR-UAS-bla HEK293T, beta-lactamase FRET ratio, 16 h; series mostly up to 92.4 µM. The procedure, abridged: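 The screen uses PR-UAS-bla HEK 293T cells in charcoal-stripped serum (2%). Compounds are applied for 16 hr at 37C after a 6 hr pre-incubation, and reporter activity is detected with a FRET beta-lactamase substrate after 2 hr at room temperature.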
Sequence of Progesterone receptor (Homo sapiens) (P06401 whole entry, looked up): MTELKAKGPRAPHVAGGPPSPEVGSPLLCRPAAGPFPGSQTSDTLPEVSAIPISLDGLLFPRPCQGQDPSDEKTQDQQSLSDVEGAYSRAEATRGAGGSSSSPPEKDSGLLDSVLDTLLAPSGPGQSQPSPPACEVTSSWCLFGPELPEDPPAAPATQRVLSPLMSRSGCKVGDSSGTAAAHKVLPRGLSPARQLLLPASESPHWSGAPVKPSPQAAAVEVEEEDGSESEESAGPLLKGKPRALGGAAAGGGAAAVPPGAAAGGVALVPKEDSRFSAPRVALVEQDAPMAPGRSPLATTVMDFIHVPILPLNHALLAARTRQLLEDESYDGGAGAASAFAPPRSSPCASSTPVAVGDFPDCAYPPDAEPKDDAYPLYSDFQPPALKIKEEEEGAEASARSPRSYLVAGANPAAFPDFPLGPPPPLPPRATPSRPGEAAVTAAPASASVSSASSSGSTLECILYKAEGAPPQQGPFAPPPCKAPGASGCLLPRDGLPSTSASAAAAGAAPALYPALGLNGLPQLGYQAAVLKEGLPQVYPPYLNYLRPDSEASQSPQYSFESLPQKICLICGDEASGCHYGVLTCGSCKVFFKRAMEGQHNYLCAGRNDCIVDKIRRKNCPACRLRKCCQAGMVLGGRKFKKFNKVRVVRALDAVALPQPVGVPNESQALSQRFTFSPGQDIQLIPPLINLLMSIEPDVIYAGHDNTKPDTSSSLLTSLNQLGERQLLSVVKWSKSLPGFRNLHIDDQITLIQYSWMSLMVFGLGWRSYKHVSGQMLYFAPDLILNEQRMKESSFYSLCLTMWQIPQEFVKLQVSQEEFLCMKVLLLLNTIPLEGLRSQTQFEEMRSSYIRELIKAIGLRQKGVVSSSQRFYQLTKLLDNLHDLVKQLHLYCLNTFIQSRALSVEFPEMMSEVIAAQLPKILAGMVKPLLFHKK
Regarding `CN1C(=O)CC(C)(c2ccccc2)C1=O` (centres undefined), the Potency result is “inactive”. Regarding `CC(=O)Nc1ccccc1C`, the Potency entry was “inactive”.

For `CCCCC(CC)COC(=O)COc1ccc(Cl)cc1C` (centres undefined), the Potency result was “inactive”. `COc1ccc(CCC(=O)c2c(O)cc(O[C@@H]3O[C@H](CO)[C@@H](O)[C@H](O)[C@H]3O[C@@H]3O[C@@H](C)[C@H](O)[C@@H](O)[C@H]3O)cc2O)cc1O`: the Potency entry is “inactive”.

As for `Cc1cc(OI)c(C(C)C)cc1-c1cc(C(C)C)c(OI)cc1C`, the Potency result was “inactive”. Regarding `CCCOCCOCCO`, the Potency entry is “inactive”. With `CC(=O)Nc1ccc(N)cc1`, the Potency entry was “inactive”. For the compound `CC1=C(C=O)C(C)(C)CCC1`, the Potency entry was “inactive”. `C=CCCCCCCCCCCCCCCCC`: the Potency was 733 nM (active).

Consider `[O]=[Bi]`, for which the activation is 4.47% [at 8.39 µM]. Regarding `CN1Cc2cc(C(=O)N3CCC(C4CCNCC4)CC3)ccc2N[C@@H](CC(=O)O)C1=O`, the Potency entry is “inactive”. On the same count and under the same terms, the same measure for `Cc1ccccc1N1C(=O)c2cc(S(N)(=O)=O)c(Cl)cc2NC1C` (centres undefined): “inactive”; for `CC(CCO)CCc1ccccc1` (centres undefined): “inactive”; for `O=C(O)c1snc(Cl)c1Cl`: “inactive”.

For `Cc1nc2ccccc2s1`, the Potency result is “inactive”. `C=CC(=O)NCOCC(C)C`: the Potency result was “inactive”.

For the compound `CCn1cc(C(=O)O)c(=O)c2cc(F)c(N3CCNCC3)nc21`, the Potency entry was “inactive”. On to `NC(=O)Nc1ccc(Cl)cc1`, for which the Potency entry is “inactive”. On to `Cc1ccnc2ccccc12`, for which the Potency result was “inactive”. `CN1CCN(c2c(F)cc3c(=O)c(C(=O)O)cn4c3c2OCN4C)CC1`: the activation was 1.06% [at 19 µM].
